Broadly, the AC50 is the concentration giving half of the maximal activity seen.

Experimental findings from PubChem BioAssay (EPA / NIEHS) are described below.

Each structure is given as a SMILES string. Some compounds were tested as several samples or in several runs, with calls that do not always agree. Calls of active or inactive are those of the source. How the source made its calls: active means hit-call score of the fitted dose curve at least 0.9, where 1 is the maximum; inactive means score below 0.9.

Read-out in assay [1]: Macrophage colony-stimulating factor (MCSF), CSF1 (gene 1435)
Nature of the assay: BSK_LPS_MCSF: BioMAP Diversity Plus: LPS Assay for Macrophage colony-stimulating factor (MCSF) Biomarker Activity (AID 2283083). Particulars: primary human HUVEC with PBMC; actives raise or lower the signal. The procedure, abridged: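 HUVEC + PBMC co-culture (human primary), 24 h post-dose; M-CSF by ELISA; gain/loss of signal fitted bidirectionally vs DMSO baseline.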

Read-out in assay [2]: Tissue Factor, F3 (gene 2152)
Nature of the assay: BSK_LPS_TissueFactor: BioMAP Diversity Plus: LPS Assay for Tissue Factor Biomarker Activity (AID 2283084). Particulars: primary human HUVEC with PBMC; actives raise or lower the signal. The method, boiled down:
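HUVEC/PBMC co-culture, LPS-activated; CD142 ELISA read 24 h post-dose; bidirectional curve fit vs DMSO negative control.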

Read-out in assay [3]: Tumor necrosis factor (Homo sapiens) (UniProt P01375)
Nature of the assay: BSK_LPS_TNFa: BioMAP Diversity Plus: LPS Assay for Tumour Necrosis Factor alpha (TNFa) Biomarker Activity (AID 2283085).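 On AC50: TNFa protein level quantified by ELISA in the co-culture.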 Particulars: primary human HUVEC with PBMC; actives raise or lower the signal. The method, boiled down: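 TNFa was quantified by ELISA in LPS-activated co-cultures of human endothelial cells and PBMC, 24 h post-dosing. Both increases and decreases versus DMSO were fitted.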

Read-out in assay [4]: Vascular cell adhesion molecule 1 (VCAM1), VCAM1 (gene 7412)
Nature of the assay: BSK_LPS_VCAM1: BioMAP Diversity Plus: LPS Assay for Vascular cell adhesion molecule 1 (VCAM1) Biomarker Activity (AID 2283086). Particulars: primary human HUVEC with PBMC; actives raise or lower the signal. The method, boiled down:
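VCAM-1 quantified by ELISA in an LPS-activated co-culture of human endothelial cells and peripheral blood mononuclear cells, read 24 h post-treatment. Fitted in both directions versus DMSO; parallel SRB staining flags overt cytotoxicity.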

Read-out in the next assay: CD38, CD38 (gene 952)
Briefly: BSK_SAg_CD38: BioMAP Diversity Plus: SAg Assay for CD38 Biomarker Activity (AID 2283087). Particulars: primary human HUVEC with PBMC; actives raise or lower the signal. The procedure, abridged: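 CD38 quantified by ELISA (fluorescence) in a superantigen-activated endothelial cell–PBMC co-culture at 24 h post-dose. Activity fitted in both directions relative to DMSO; parallel SRB and Alamar Blue cytotoxicity read-outs.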

Read-out in the next assay: CD40, CD40 (gene 958)
Nature of the assay: BSK_SAg_CD40: BioMAP Diversity Plus: SAg Assay for CD40 Biomarker Activity (AID 2283088). Particulars: primary human HUVEC with PBMC; actives raise or lower the signal. The procedure, abridged:
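HUVEC/PBMC co-culture, 24 h post-dose; CD40 by ELISA, fluorescence intensity; bidirectional fit vs DMSO negative control.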

Read-out in the next assay: CD69, CD69 (gene 969)
Briefly: BSK_SAg_CD69: BioMAP Diversity Plus: SAg Assay for CD69 Biomarker Activity (AID 2283089).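 On AC50: cell surface CD69 protein quantified by ELISA with fluorescence detection.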 Particulars: primary human HUVEC with PBMC; actives raise or lower the signal. The procedure, abridged:
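Endothelial/PBMC co-culture; chemical added; 24 h incubation; CD69 ELISA with fluorescence detection; bidirectional fit vs DMSO.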

Read-out in assay [5]: Monocyte Chemoattractant Protein-1 (MCP1), CCL2 (gene 6347)
Briefly: BSK_SAg_MCP1: BioMAP Diversity Plus: SAg Assay for Monocyte Chemoattractant Protein-1 (MCP1) Biomarker Activity (AID 2283090). Particulars: primary human HUVEC with PBMC; actives raise or lower the signal. The method, boiled down: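 Values derive from bidirectional fitting of ELISA-measured MCP1 against DMSO controls. Readings were taken 24 h after dosing human vascular endothelial cells co-cultured with peripheral blood mononuclear cells under superantigen stimulation.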

Read-out in assay [6]: E-selectin (Homo sapiens) (UniProt P16581)
Nature of the assay: BSK_SAg_Eselectin: BioMAP Diversity Plus: SAg Assay for Eselectin Biomarker Activity (AID 2283091). Particulars: primary human HUVEC with PBMC; actives raise or lower the signal. The procedure, abridged:
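E-selectin ELISA readout at 24 h post-dosing in human umbilical vein endothelial cell/PBMC co-culture; gain or loss of signal fitted relative to DMSO baseline.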

Read-out in assay [7]: Monokine induced gamma interferon (MIG), CXCL9 (gene 4283)
Briefly: BSK_SAg_MIG: BioMAP Diversity Plus: SAg Assay for Monokine induced gamma interferon (MIG) Biomarker Activity (AID 2283092). Particulars: primary human HUVEC with PBMC; actives raise or lower the signal. The procedure, abridged:
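Measures CXCL9 protein by ELISA in a human vascular primary-cell co-culture (umbilical vein endothelium with PBMC) 24 h after chemical addition. Activity is scored up or down from the DMSO control.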

The nature of assay [8]: BSK_SAg_PBMCCytotoxicity: PBMC Cytotoxicity Assessment in the BioMAP Diversity Plus: SAg Assay (AID 2283093).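 Further: fitted both ways against DMSO so a hit may be loss or gain of signal.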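 On AC50: PBMC superantigen activated with SEB plus TSST-1 one hour after compound addition.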 Particulars: primary human HUVEC with PBMC. The procedure, abridged: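 PBMC viability by Alamar Blue reduction, fluorescence read at 546/580 nm after 6 h dye exposure. Cells were dosed 1 h before SEB plus TSST-1 activation (20 ng/mL final each), then held 90 h; endothelial/PBMC human co-culture.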

Read-out in assay [9]: Interleukin-8 (IL8), CXCL8 (gene 3576)
Briefly: BSK_SAg_IL8: BioMAP Diversity Plus: SAg Assay for Interleukin-8 (IL8) Biomarker Activity (AID 2283094). Particulars: primary human HUVEC with PBMC; actives raise or lower the signal. The procedure, abridged: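 ELISA readout of IL-8 from a superantigen-activated endothelial/PBMC primary human co-culture, taken 24 h post-dosing and fitted in both directions against DMSO; parallel SRB total-protein staining flags overt cytotoxicity.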

Assay [10] in a line: BSK_SAg_Proliferation: Cell Proliferation Assessment in the BioMAP Diversity Plus: SAg Assay (AID 2283095).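 Further: relative cell number as total protein by SRB absorbance in sub-confluent culture.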 Particulars: primary human HUVEC with PBMC. The procedure, abridged:
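Relative cell number in the endothelial cell/PBMC co-culture was quantified at 96 h by SRB staining (0.1% SRB, 10% TCA fixation, read at 560 nm). Curves were fitted in both directions relative to DMSO baseline.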

A short description of assay [11]: BSK_SAg_SRB: Viability Assessment in the BioMAP Diversity Plus: SAg Assay (AID 2283096).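 Further: cells read one day after compound addition; hits may be either gain or loss of signal compared with DMSO.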 Particulars: primary human HUVEC with PBMC. The method, boiled down:
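Compounds were added to a human vascular co-culture of umbilical vein endothelium and PBMC. After 24 h, parallel cultures were fixed with 10% TCA, stained with 0.1% sulforhodamine B and read at 560 nm. Gain or loss of signal was fitted relative to DMSO.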

Tumor necrosis factor (Homo sapiens), sequence (P01375 whole entry, looked up): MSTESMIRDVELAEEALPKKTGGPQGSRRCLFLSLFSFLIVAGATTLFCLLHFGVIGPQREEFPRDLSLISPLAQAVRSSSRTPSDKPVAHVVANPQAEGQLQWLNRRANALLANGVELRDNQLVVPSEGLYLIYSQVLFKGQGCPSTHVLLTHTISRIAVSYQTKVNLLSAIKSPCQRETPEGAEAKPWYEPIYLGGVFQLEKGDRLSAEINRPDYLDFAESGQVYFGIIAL
E-selectin (Homo sapiens), sequence (P16581 whole entry, looked up): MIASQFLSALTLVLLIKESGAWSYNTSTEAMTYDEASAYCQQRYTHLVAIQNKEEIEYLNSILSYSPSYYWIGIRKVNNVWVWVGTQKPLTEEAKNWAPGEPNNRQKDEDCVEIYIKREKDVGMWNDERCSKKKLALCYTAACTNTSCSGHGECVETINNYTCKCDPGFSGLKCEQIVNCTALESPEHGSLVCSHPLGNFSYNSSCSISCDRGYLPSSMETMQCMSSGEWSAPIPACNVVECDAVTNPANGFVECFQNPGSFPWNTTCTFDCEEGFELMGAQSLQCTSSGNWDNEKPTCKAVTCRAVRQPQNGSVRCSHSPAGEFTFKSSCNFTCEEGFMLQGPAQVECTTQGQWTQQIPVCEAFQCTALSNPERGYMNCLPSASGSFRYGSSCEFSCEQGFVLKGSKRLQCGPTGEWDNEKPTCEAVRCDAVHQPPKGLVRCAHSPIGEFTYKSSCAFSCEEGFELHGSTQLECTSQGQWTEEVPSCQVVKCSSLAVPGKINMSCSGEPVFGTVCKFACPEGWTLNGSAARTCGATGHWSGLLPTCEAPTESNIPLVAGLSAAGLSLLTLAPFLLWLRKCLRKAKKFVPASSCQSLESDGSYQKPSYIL

Turning to `C[C@]12C=CC(=O)C=C1CC[C@H]1[C@@H]3C[C@@H](O)[C@](O)(C(=O)CO)[C@@]3(C)C[C@H](O)[C@@]12F`, the outcome is “inactive” in [1]; “inactive” in assay [2]; “inactive” in assay [4]; “inactive” with CD38, CD38 (gene 952); “inactive” in the assay with CD40, CD40 (gene 958); “inactive” with CD69, CD69 (gene 969). The result in assay [7], in assay [8], in [9], in assay [10] and in assay [11] was inactive. Also, the half-maximal activity concentration (AC50) is 0.557 µM (active) in [3], 5.08 µM (active) in assay [5] and 3.66 µM (active) in assay [6].

On to `c1ccc2ncccc2c1`, for which the outcome in assay [1] was “inactive”; in assay [2], “inactive”; in assay [3], “inactive”; in assay [4], “inactive”; in the assay with CD38, CD38 (gene 952), “inactive”; with CD40, CD40 (gene 958) it was “inactive”. In addition, the outcome was “inactive” in the assay with CD69, CD69 (gene 969); “inactive” in [5]; “inactive” in assay [6]; “inactive” in assay [7]; “inactive” in assay [8]; “inactive” in [9]. For the same compound, the result in [10] and in assay [11] was inactive.

In the case of `COCc1nnc(-c2ccc[n+]([O-])c2)n1-c1c(Cl)c(Cl)cc2[nH]c(=O)c(=O)[nH]c12`, the outcome was “inactive” in [1]; “inactive” in [2]; “inactive” in assay [3]; “inactive” in assay [4]; “inactive” with CD38, CD38 (gene 952); “inactive” with CD40, CD40 (gene 958). Further, the outcome was “inactive” in the assay with CD69, CD69 (gene 969); “inactive” in assay [5]; “inactive” in assay [6]; “inactive” in [7]; “inactive” in assay [8]; “inactive” in assay [9]. Also, the outcome in assay [10] and in [11] was inactive.

`OCCOCCOCCO`: the outcome in assay [1] is “inactive”; in assay [2], “inactive”; in assay [3], “inactive”; in assay [4] it was “inactive”; with CD38, CD38 (gene 952), “inactive”; in the assay with CD40, CD40 (gene 958) it was “inactive”. Moreover, the outcome with CD69, CD69 (gene 969) was “inactive”; in assay [5], “inactive”; in [6], “inactive”; in [7] it was “inactive”; in [8] it was “inactive”; in [9] it was “inactive”. The result in assay [10] and in [11] was inactive.

For the compound `Cc1cccc(O)c1C`, the outcome in assay [1] is “inactive”; in assay [2] it was “inactive”; in assay [3], “inactive”; in assay [4], “inactive”; with CD38, CD38 (gene 952), “inactive”; in the assay with CD40, CD40 (gene 958), “inactive”. In addition, the outcome was “inactive” in the assay with CD69, CD69 (gene 969); “inactive” in assay [5]; “inactive” in assay [6]; “inactive” in assay [7]; “inactive” in [8]; “inactive” in assay [9]. Also, the outcome in assay [10] and in [11] was inactive.

Consider `CC(C)c1nnc2ccc(-c3ocnc3-c3cc(F)ccc3F)cn12`, for which the outcome in assay [1] was “inactive”; with CD38, CD38 (gene 952), “inactive”; with CD40, CD40 (gene 958), “inactive”; in assay [7] it was “inactive”; in assay [11] it was “inactive”. Moreover, the AC50 was 0.356 µM (active) in assay [2]; 0.148 µM (active) in assay [3]; 0.979 µM (active) in assay [4]; 3.59 µM (active) in the assay with CD69, CD69 (gene 969); 3.97 µM (active) in assay [5]; 10.6 µM (active) in assay [6]. In addition, the AC50 in assay [8] was 0.882 µM (active); in assay [9], 1.27 µM (active); in assay [10], 12.8 µM (active).

Take `OCCC(F)(F)C(F)(F)C(F)(F)C(F)(F)F`: the outcome was “inactive” in [1]; “inactive” in assay [2]; “inactive” in assay [3]; “inactive” in [4]; “inactive” with CD38, CD38 (gene 952); “inactive” with CD40, CD40 (gene 958). Moreover, the outcome with CD69, CD69 (gene 969) was “inactive”; in [5], “inactive”; in [6], “inactive”; in assay [7] it was “inactive”; in assay [8] it was “inactive”; in assay [9], “inactive”. The outcome in assay [10] and in assay [11] was inactive. In addition, in the assay with CD38, CD38 (gene 952), the AC50 is 0.234 µM (active).

As for `OCC(CO)(CO)CO`, the outcome in assay [1] was “inactive”; in assay [2], “inactive”; in assay [3], “inactive”; in [4] it was “inactive”; in the assay with CD38, CD38 (gene 952), “inactive”; with CD40, CD40 (gene 958), “inactive”. The outcome with CD69, CD69 (gene 969) was “inactive”; in assay [5], “inactive”; in assay [6], “inactive”; in assay [7], “inactive”; in [8], “inactive”; in assay [9], “inactive”. Besides, the result in assay [10] and in [11] was inactive.
